# Laboratory results: article PMC11062922 (Nature Chemical Biology, 2023)
# How the values were obtained:
# Parameters in all cases: species or system human, MV4-11 + K-562 + COLO205 + SK-N-BE2 + OVCAR-8
# ABCD3 = conditions: read-out: apparent Kd; compound concentrations: 100 nM and 1000 nM (sheet 'Samples'), CATDS: 4.0800331971119997E-3; n = 1
# ACOX3 = conditions: read-out: apparent Kd; compound concentrations: 100 nM and 1000 nM (sheet 'Samples'), CATDS: 4.2441767473343E-3; n = 1
# CDK1 = conditions: read-out: apparent Kd; compound concentrations: 100 nM and 1000 nM (sheet 'Samples'), CATDS: 4.2052312432732299E-3; n = 1
# FN3K = conditions: read-out: apparent Kd; compound concentrations: 100 nM and 1000 nM (sheet 'Samples'), CATDS: 4.2262124169733604E-3; n = 1
# GRAMD1A = conditions: read-out: apparent Kd; compound concentrations: 100 nM and 1000 nM (sheet 'Samples'), CATDS: 3.9512769472384501E-3; n = 1
# MAP3K3 = conditions: read-out: apparent Kd; compound concentrations: 100 nM and 1000 nM (sheet 'Samples'), CATDS: 4.1000911479265297E-3; n = 1
# MAPK3 = conditions: read-out: apparent Kd; compound concentrations: 100 nM and 1000 nM (sheet 'Samples'), CATDS: 4.9102061744830498E-3; n = 1
# MAPK7 = conditions: read-out: apparent Kd; compound concentrations: 100 nM and 1000 nM (sheet 'Samples'), CATDS: 3.9838262564481702E-3; n = 1
# PKMYT1 = conditions: read-out: apparent Kd; compound concentrations: 100 nM and 1000 nM (sheet 'Samples'), CATDS: 4.7786675943352697E-3; n = 1
# SLC25A5 = conditions: read-out: apparent Kd; compound concentrations: 100 nM and 1000 nM (sheet 'Samples'), CATDS: 3.4931763386449499E-3; n = 1
# TAOK2 = conditions: read-out: apparent Kd; compound concentrations: 100 nM and 1000 nM (sheet 'Samples'), CATDS: 4.3468745935786399E-3; n = 1
# PSMC4 = conditions: read-out: apparent Kd; compound concentrations: 100 nM and 1000 nM (sheet 'Samples'), CATDS: 0.17422831247088; n = 1
# AMPK-alpha1 = conditions: compound concentrations: 100 nM and 1000 nM (sheet 'Samples')
# CLK1 = conditions: compound concentrations: 100 nM and 1000 nM (sheet 'Samples')
# DYRK1A = conditions: compound concentrations: 100 nM and 1000 nM (sheet 'Samples')
# MLK3 = conditions: compound concentrations: 100 nM and 1000 nM (sheet 'Samples')
# NEK3 = conditions: compound concentrations: 100 nM and 1000 nM (sheet 'Samples')
# NEK9 = conditions: compound concentrations: 100 nM and 1000 nM (sheet 'Samples')
# SRC = conditions: compound concentrations: 100 nM and 1000 nM (sheet 'Samples')
# STK16 = conditions: compound concentrations: 100 nM and 1000 nM (sheet 'Samples')
# 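For Kinobeads Data in this document: kinobeads ε competition pulldown from cell lysate, compound preincubated 45 min at 4 °C, bound kinases quantified by LC–MS/MS relative to DMSO control.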
smiles,measurement,setting,value
Cn1ncc2c(N)ncnc21 [SKF-18267],potency estimated from few doses,ABCD3,1270 nM
same,potency estimated from few doses,ACOX3,1160 nM
same,potency estimated from few doses,CDK1,1180 nM
same,potency estimated from few doses,FN3K,1170 nM
same,potency estimated from few doses,GRAMD1A,1380 nM
same,potency estimated from few doses,MAP3K3,1260 nM
same,potency estimated from few doses,MAPK3,844 nM
same,potency estimated from few doses,MAPK7,1350 nM
same,potency estimated from few doses,PKMYT1,892 nM
same,potency estimated from few doses,SLC25A5,1950 nM
same,potency estimated from few doses,TAOK2,1100 nM
O=C1NC(=O)/C(=C/c2ccc3ncccc3c2)S1 [RO4603632-000],potency estimated from few doses,PSMC4,1730 nM
COc1cc(Nc2ncc3c(C)nc(-c4cc5ccccc5[nH]4)n3n2)cc(OC)c1OC [GW869516X],Kinobeads Data,AMPK-alpha1,no target
same,Kinobeads Data,CLK1,no target
same,Kinobeads Data,DYRK1A,no target
same,Kinobeads Data,MLK3,no target
same,Kinobeads Data,NEK3,no target
same,Kinobeads Data,NEK9,no target
same,Kinobeads Data,SRC,no target
same,Kinobeads Data,STK16,no target
